The results in this text go back to article PMC11006913.

Substitutions are numbered along the chain they refer to.

Assay in all cases: PBM; 200 nM protein, PBS
What all share (conditions): dsDNA, one strand shown

The target in experiment [1] is HOXB9 (Homo sapiens, UniProt P17482 171-250, T197M).
Experiment [2] has as its target HOXC9 (Homo sapiens, UniProt P31274 178-260, K195R).
In another experiment the target is T1, VENTX (Homo sapiens, UniProt O95231 78-163).
T1 sequence: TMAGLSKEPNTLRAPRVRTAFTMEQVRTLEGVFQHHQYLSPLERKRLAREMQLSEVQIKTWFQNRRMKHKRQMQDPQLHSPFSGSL

In experiment [3] the target is HOXA7 (Homo sapiens, UniProt P31268 116-202).
Chain of HOXA7 (Homo sapiens, UniProt P31268 116-202) (P31268 116-202): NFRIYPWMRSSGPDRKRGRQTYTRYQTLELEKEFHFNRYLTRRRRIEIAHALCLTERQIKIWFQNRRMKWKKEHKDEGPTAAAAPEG
In experiment [4] the target is HOXC10 (Homo sapiens, UniProt Q9NYD6 254-340).
Chain of HOXC10 (Homo sapiens, UniProt Q9NYD6 254-340) (Q9NYD6 254-340): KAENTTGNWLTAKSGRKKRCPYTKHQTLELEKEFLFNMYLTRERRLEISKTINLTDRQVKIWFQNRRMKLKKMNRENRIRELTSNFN
The target in experiment [5] is HOXB6 (Homo sapiens, UniProt P17509 132-218, K202E).
Chain of HOXB6 (Homo sapiens, UniProt P17509 132-218, K202E) (P17509 132-218 K202E): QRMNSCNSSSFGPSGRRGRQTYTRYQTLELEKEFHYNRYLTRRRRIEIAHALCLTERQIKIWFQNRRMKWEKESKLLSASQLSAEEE
Experiment [6] addresses HOXB9 (Homo sapiens, UniProt P17482 171-250).
In experiment [7] the target is HOXC9 (Homo sapiens, UniProt P31274 178-260).
Chain of HOXC9 (Homo sapiens, UniProt P31274 178-260) (P31274 178-260): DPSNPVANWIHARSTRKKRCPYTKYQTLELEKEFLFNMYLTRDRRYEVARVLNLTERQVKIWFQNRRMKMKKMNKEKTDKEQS
For experiment [8], the target named is HOXC9 (Homo sapiens, UniProt P31274 178-260, R193K).
Chain of HOXC9 (Homo sapiens, UniProt P31274 178-260, R193K) (P31274 178-260 R193K): as the sequence (P31274 178-260) above, with R16K counted along it
The target in experiment [9] is HOXC10 (Homo sapiens, UniProt Q9NYD6 254-340, K271E).
Chain of HOXC10 (Homo sapiens, UniProt Q9NYD6 254-340, K271E) (Q9NYD6 254-340 K271E): as the sequence (Q9NYD6 254-340) above, with K18E counted along it
In a further experiment the target is VAX1 (Homo sapiens, UniProt Q5SQQ9 86-172).
Chain of VAX1 (Q5SQQ9 86-172): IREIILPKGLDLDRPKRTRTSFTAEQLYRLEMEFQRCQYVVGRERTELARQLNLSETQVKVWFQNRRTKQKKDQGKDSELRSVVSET
Experiment [10] has as its target HOXB9 (Homo sapiens, UniProt P17482 171-250, R186Q).
In experiment [11] the target is HOXC9 (Homo sapiens, UniProt P31274 178-260, R222W).
Chain of HOXC9 (Homo sapiens, UniProt P31274 178-260, R222W) (P31274 178-260 R222W): as the sequence (P31274 178-260) above, with R45W counted along it
In experiment [12] the target is HOXA7 (Homo sapiens, UniProt P31268 116-202, W177C).
Chain of HOXA7 (Homo sapiens, UniProt P31268 116-202, W177C) (P31268 116-202 W177C): as the sequence (P31268 116-202) above, with W62C counted along it
The target in experiment [13] is HOXB6 (Homo sapiens, UniProt P17509 132-218).
Chain of HOXB6 (Homo sapiens, UniProt P17509 132-218) (P17509 132-218): as the sequence (P17509 132-218 K202E) above, with E71K counted along it
The target in experiment [14] is HOXA2 (Homo sapiens, UniProt O43364 129-215, R185K).
Chain of HOXA2 (Homo sapiens, UniProt O43364 129-215, R185K) (O43364 129-215 R185K): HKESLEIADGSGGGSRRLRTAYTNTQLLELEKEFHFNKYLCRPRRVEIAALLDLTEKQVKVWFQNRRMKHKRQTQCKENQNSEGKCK
Experiment [15] concerns the target HOXA2 (Homo sapiens, UniProt O43364 129-215, Y150S).
Experiment [16] deals with HOXA2 (Homo sapiens, UniProt O43364 129-215).
Chain of HOXA2 (Homo sapiens, UniProt O43364 129-215) (O43364 129-215): as the sequence (O43364 129-215 R185K) above, with K57R counted along it
For experiment [17], the target named is T2, PAX4 (Homo sapiens, UniProt O43316 9-242).
T2 sequence: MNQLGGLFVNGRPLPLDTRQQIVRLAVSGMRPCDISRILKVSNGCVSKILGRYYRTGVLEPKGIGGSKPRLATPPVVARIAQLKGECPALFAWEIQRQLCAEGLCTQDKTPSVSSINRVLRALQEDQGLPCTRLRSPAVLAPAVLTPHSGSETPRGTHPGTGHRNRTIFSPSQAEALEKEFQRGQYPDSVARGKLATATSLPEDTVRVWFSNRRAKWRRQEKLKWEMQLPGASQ

Experiment [18] addresses T3, PAX4 (Homo sapiens, UniProt O43316 9-242, R227W).
T3 sequence: T2 sequence with R219W

Chain of HOXA2 (Homo sapiens, UniProt O43364 129-215, Y150S) (O43364 129-215 Y150S): as the sequence (O43364 129-215 R185K) above, with Y22S, K57R counted along it
Chain of HOXC9 (Homo sapiens, UniProt P31274 178-260, K195R) (P31274 178-260 K195R): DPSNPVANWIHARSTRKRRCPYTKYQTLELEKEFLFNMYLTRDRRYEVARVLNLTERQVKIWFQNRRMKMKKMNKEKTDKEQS
Chain of HOXB9 (Homo sapiens, UniProt P17482 171-250, R186Q) (P17482 171-250 R186Q): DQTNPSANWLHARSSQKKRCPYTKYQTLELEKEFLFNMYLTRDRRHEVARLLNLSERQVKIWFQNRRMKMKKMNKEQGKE
Chain of HOXB9 (Homo sapiens, UniProt P17482 171-250) (P17482 171-250): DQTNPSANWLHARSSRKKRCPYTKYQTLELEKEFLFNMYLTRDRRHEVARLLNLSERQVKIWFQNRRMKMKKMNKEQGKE
Chain of HOXB9 (Homo sapiens, UniProt P17482 171-250, T197M) (P17482 171-250 T197M): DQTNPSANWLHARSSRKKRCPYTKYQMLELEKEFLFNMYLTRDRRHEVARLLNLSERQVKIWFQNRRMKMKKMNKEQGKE

Take CAATTAAA: the binding signal was 10.2 upbm affinity estimate (log intensity, higher = more binding, comparable within an allelic series) with HOXB9 [1]; 12.9 upbm affinity estimate (log intensity, higher = more binding, comparable within an allelic series) with HOXC9 [2]; 12.3 upbm affinity estimate (log intensity, higher = more binding, comparable within an allelic series) with VENTX; 11.8 upbm affinity estimate (log intensity, higher = more binding, comparable within an allelic series) with HOXA7 [3]; 12.5 upbm affinity estimate (log intensity, higher = more binding, comparable within an allelic series) in the experiment with HOXC10 [4]; 10 upbm affinity estimate (log intensity, higher = more binding, comparable within an allelic series) with HOXB6 [5]. Also, the binding signal with HOXB9 [6] was 12.3 upbm affinity estimate (log intensity, higher = more binding, comparable within an allelic series); in the experiment with HOXC9 [7], 12.9 upbm affinity estimate (log intensity, higher = more binding, comparable within an allelic series); with HOXC9 [8] it was 12.8 upbm affinity estimate (log intensity, higher = more binding, comparable within an allelic series); in the experiment with HOXC10 [9], 12.3 upbm affinity estimate (log intensity, higher = more binding, comparable within an allelic series); with VAX1, 12.8 upbm affinity estimate (log intensity, higher = more binding, comparable within an allelic series); in the experiment with HOXB9 [10], 12 upbm affinity estimate (log intensity, higher = more binding, comparable within an allelic series). The binding signal is 11.3 upbm affinity estimate (log intensity, higher = more binding, comparable within an allelic series) with HOXC9 [11]; 8.84 upbm affinity estimate (log intensity, higher = more binding, comparable within an allelic series) with HOXA7 [12]; 12.1 upbm affinity estimate (log intensity, higher = more binding, comparable within an allelic series) with HOXB6 [13].

As for CCCTACGG, the binding signal with HOXC9 [2] was 9.6 upbm affinity estimate (log intensity, higher = more binding, comparable within an allelic series); with VENTX, 8.36 upbm affinity estimate (log intensity, higher = more binding, comparable within an allelic series); in the experiment with HOXC9 [7] it was 9.63 upbm affinity estimate (log intensity, higher = more binding, comparable within an allelic series); in the experiment with HOXC9 [8], 9.67 upbm affinity estimate (log intensity, higher = more binding, comparable within an allelic series); with HOXC9 [11], 9.62 upbm affinity estimate (log intensity, higher = more binding, comparable within an allelic series).

Turning to ACAATTAA, the binding signal in the experiment with HOXB9 [1] is 10.1 upbm affinity estimate (log intensity, higher = more binding, comparable within an allelic series); with HOXC9 [2], 12.5 upbm affinity estimate (log intensity, higher = more binding, comparable within an allelic series); with HOXA7 [3], 11.6 upbm affinity estimate (log intensity, higher = more binding, comparable within an allelic series); in the experiment with HOXC10 [4], 12.2 upbm affinity estimate (log intensity, higher = more binding, comparable within an allelic series); with HOXB6 [5] it was 10.1 upbm affinity estimate (log intensity, higher = more binding, comparable within an allelic series); with HOXB9 [6] it was 11.8 upbm affinity estimate (log intensity, higher = more binding, comparable within an allelic series). For the same sequence, the binding signal with HOXC9 [7] is 12.6 upbm affinity estimate (log intensity, higher = more binding, comparable within an allelic series); with HOXC9 [8], 12.5 upbm affinity estimate (log intensity, higher = more binding, comparable within an allelic series); with HOXA2 [14], 13.1 upbm affinity estimate (log intensity, higher = more binding, comparable within an allelic series); in the experiment with HOXC10 [9], 12 upbm affinity estimate (log intensity, higher = more binding, comparable within an allelic series); with HOXB9 [10], 11.6 upbm affinity estimate (log intensity, higher = more binding, comparable within an allelic series); with HOXC9 [11] it was 11 upbm affinity estimate (log intensity, higher = more binding, comparable within an allelic series). Also, the binding signal is 8.88 upbm affinity estimate (log intensity, higher = more binding, comparable within an allelic series) in the experiment with HOXA7 [12] and 11.9 upbm affinity estimate (log intensity, higher = more binding, comparable within an allelic series) with HOXB6 [13].

On to CTCAATTA, for which the binding signal is 13 upbm affinity estimate (log intensity, higher = more binding, comparable within an allelic series) in the experiment with HOXA2 [14]; 12.9 upbm affinity estimate (log intensity, higher = more binding, comparable within an allelic series) in the experiment with VAX1; 10.8 upbm affinity estimate (log intensity, higher = more binding, comparable within an allelic series) in the experiment with HOXA2 [15]; 12.1 upbm affinity estimate (log intensity, higher = more binding, comparable within an allelic series) with HOXA2 [16].

For the sequence CTAATTAG, the binding signal in the experiment with VENTX was 13.5 upbm affinity estimate (log intensity, higher = more binding, comparable within an allelic series); with HOXA7 [3], 11.9 upbm affinity estimate (log intensity, higher = more binding, comparable within an allelic series); with PAX4 [17], 13 upbm affinity estimate (log intensity, higher = more binding, comparable within an allelic series); with HOXB6 [5] it was 10.2 upbm affinity estimate (log intensity, higher = more binding, comparable within an allelic series); in the experiment with HOXA2 [14], 14.3 upbm affinity estimate (log intensity, higher = more binding, comparable within an allelic series); with VAX1, 14.1 upbm affinity estimate (log intensity, higher = more binding, comparable within an allelic series). Moreover, the binding signal with PAX4 [18] was 11.7 upbm affinity estimate (log intensity, higher = more binding, comparable within an allelic series); with HOXA2 [15], 10.9 upbm affinity estimate (log intensity, higher = more binding, comparable within an allelic series); in the experiment with HOXA7 [12], 8.87 upbm affinity estimate (log intensity, higher = more binding, comparable within an allelic series); with HOXA2 [16], 13.4 upbm affinity estimate (log intensity, higher = more binding, comparable within an allelic series); in the experiment with HOXB6 [13], 12.2 upbm affinity estimate (log intensity, higher = more binding, comparable within an allelic series).

With ATTAATAG, the binding signal with HOXB9 [1] was 10.1 upbm affinity estimate (log intensity, higher = more binding, comparable within an allelic series); with HOXC9 [2], 12.7 upbm affinity estimate (log intensity, higher = more binding, comparable within an allelic series); with HOXA7 [3], 11.6 upbm affinity estimate (log intensity, higher = more binding, comparable within an allelic series); with HOXC10 [4] it was 12.2 upbm affinity estimate (log intensity, higher = more binding, comparable within an allelic series); with HOXB6 [5] it was 10.1 upbm affinity estimate (log intensity, higher = more binding, comparable within an allelic series); with HOXB9 [6], 11.9 upbm affinity estimate (log intensity, higher = more binding, comparable within an allelic series). The binding signal with HOXC9 [7] is 12.6 upbm affinity estimate (log intensity, higher = more binding, comparable within an allelic series); with HOXC9 [8], 12.6 upbm affinity estimate (log intensity, higher = more binding, comparable within an allelic series); with HOXC10 [9], 12 upbm affinity estimate (log intensity, higher = more binding, comparable within an allelic series); in the experiment with VAX1, 12.6 upbm affinity estimate (log intensity, higher = more binding, comparable within an allelic series); with HOXB9 [10], 11.7 upbm affinity estimate (log intensity, higher = more binding, comparable within an allelic series); with HOXC9 [11], 11.1 upbm affinity estimate (log intensity, higher = more binding, comparable within an allelic series). In addition, the binding signal with HOXA7 [12] is 9.03 upbm affinity estimate (log intensity, higher = more binding, comparable within an allelic series); in the experiment with HOXB6 [13] it was 12 upbm affinity estimate (log intensity, higher = more binding, comparable within an allelic series).

As to CAATTACC, the binding signal with HOXA7 [3] is 11.4 upbm affinity estimate (log intensity, higher = more binding, comparable within an allelic series); with HOXB6 [5], 9.82 upbm affinity estimate (log intensity, higher = more binding, comparable within an allelic series); with HOXA2 [14], 13.1 upbm affinity estimate (log intensity, higher = more binding, comparable within an allelic series); in the experiment with VAX1, 12.8 upbm affinity estimate (log intensity, higher = more binding, comparable within an allelic series); with HOXA7 [12], 8.84 upbm affinity estimate (log intensity, higher = more binding, comparable within an allelic series); in the experiment with HOXB6 [13], 11.8 upbm affinity estimate (log intensity, higher = more binding, comparable within an allelic series).

In the case of ACTAATTA, the binding signal was 10.1 upbm affinity estimate (log intensity, higher = more binding, comparable within an allelic series) in the experiment with HOXB9 [1]; 12.5 upbm affinity estimate (log intensity, higher = more binding, comparable within an allelic series) in the experiment with HOXC9 [2]; 13.3 upbm affinity estimate (log intensity, higher = more binding, comparable within an allelic series) with VENTX; 12.1 upbm affinity estimate (log intensity, higher = more binding, comparable within an allelic series) with HOXA7 [3]; 12.7 upbm affinity estimate (log intensity, higher = more binding, comparable within an allelic series) with PAX4 [17]; 10.2 upbm affinity estimate (log intensity, higher = more binding, comparable within an allelic series) with HOXB6 [5]. Also, the binding signal is 13.8 upbm affinity estimate (log intensity, higher = more binding, comparable within an allelic series) with HOXA2 [14]; 11.9 upbm affinity estimate (log intensity, higher = more binding, comparable within an allelic series) with HOXC10 [9]; 14 upbm affinity estimate (log intensity, higher = more binding, comparable within an allelic series) with VAX1; 11.4 upbm affinity estimate (log intensity, higher = more binding, comparable within an allelic series) with PAX4 [18]; 11 upbm affinity estimate (log intensity, higher = more binding, comparable within an allelic series) with HOXA2 [15]; 8.93 upbm affinity estimate (log intensity, higher = more binding, comparable within an allelic series) with HOXA7 [12]. The binding signal was 13.3 upbm affinity estimate (log intensity, higher = more binding, comparable within an allelic series) with HOXA2 [16] and 12.4 upbm affinity estimate (log intensity, higher = more binding, comparable within an allelic series) with HOXB6 [13].
